# Measured values reported in PubChem BioAssay (NCATS).
# Records with an inconclusive call do not appear. Values without a mark were called inactive. The source made the active and inactive calls. The call rests on the fitted dose curve; in most records, active means well fitted cell-killing curve with a large enough effect; inconclusive means small, poorly fitted or top-dose-only effect, or effect the other way; inactive means no such curve, though single readings can be large or run the other way.
# Assays:
# [1] = Quantitative High-Throughput drug screen in 47 multiple myeloma cell lines against the NCATS MIPE library collection: KMS28PE_JCRB cell viability assay (AID 1918983); conditions: KMS28PE multiple myeloma viability, CellTiter-Glo ATP, 48 h; further: nearly all actives have a fitted effect of over 35% in size
# Source text: (§1) PI: Beverly A. Mock Ph.D.
# (§2) Laboratory of Cancer Biology and Genetics,
# (§3) Center for Cancer Research, National Cancer Institute,
# (§4) National Institute of Health, Bethesda, Maryland
# (§5) Drug resistance and disease progression are common in multiple myeloma (MM) patients, underscoring the need for new therapeutic combinations. […] We hypothesized that effective combinations would reduce MYC expression and enhance p16 activity. […] These preclinical data identify potentially useful drug combinations for evaluation in drug-resistant MM and reveal potential mechanisms of combined drug sensitivity.
# (§6) Described herein is the primary MIPE qHTS used to cherrypick compounds. Validated compounds were then further tested for potential synergistic activiy.
# [1] […]
# (§7) 5; Detector; 425V; Luminescence; Viewlux PerkinElmer. […]
# (§8) 1. […] Briefly, the corresponding myeloma cell lines were screened in 1,536-well plates with 500 cells, 5-uL per well for inhibition of cell viability (assessed by measuring ATP levels with CellTiterGlo). […]
# (§9) 5. Signal was measured as median relative luminescence units on a ViewLux (PerkinElmer) multiplate reader. […]
# [2] = Quantitative High-Throughput drug screen in 47 multiple myeloma cell lines against the NCATS MIPE library collection: OCIMY7_PLB cell viability assay (AID 1918987); conditions: OCI-MY7 myeloma viability, CellTiter-Glo ATP, 48 h; further: nearly all actives have a fitted effect of over 65% in size
# In short: (§10)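 Cells were exposed to library compounds for 48 hours, after which ATP was measured by CellTiter-Glo. Signal was taken as median relative luminescence units.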
# [3] = Quantitative High-Throughput drug screen in 47 multiple myeloma cell lines against the NCATS MIPE library collection: OCIMY5_PLB cell viability assay (AID 1918988); conditions: OCI-MY5 myeloma viability, ATP luminescence, 48 h; further: nearly all actives have a fitted effect of over 65% in size
# In short: as §10
# [4] = Quantitative High-Throughput drug screen in 47 multiple myeloma cell lines against the NCATS MIPE library collection: OPM1_PLB cell viability assay (AID 1918989); conditions: CellTiter-Glo, 48 h; series mostly up to 45.8 µM; further: nearly all actives have a fitted effect of over 40% in size
# Source text: as §1, §2, §3, §4, §5, §6
# [1] […]
# as §7, §8, §9
# [5] = Quantitative High-Throughput drug screen in 47 multiple myeloma cell lines against the NCATS MIPE library collection: SKMM1_PLB cell viability assay (AID 1919863); conditions: SKMM1 myeloma viability, CellTiter-Glo ATP, 48 h; viability: active compounds read low; further: nearly all actives have a fitted effect of over 35% in size
# Source text: as §1, §2, §3, §4, §5, §6
# [1] […]
# as §7, §8, §9
# [6] = Quantitative High-Throughput drug screen in 47 multiple myeloma cell lines against the NCATS MIPE library collection: U266_ATCC cell viability assay (AID 1919864); conditions: U266 myeloma viability, CellTiter-Glo ATP luminescence, 48 h; series mostly up to 45.8 µM; further: nearly all actives have a fitted effect of over 35% in size
# In short: as §10
# Potency means the concentration at half of the fitted maximal effect.
smiles,measurement,setting,value
C[C@@H]1C[C@@H]([C@H](O)CC2CC(=O)NC(=O)C2)C(=O)[C@@H](C)C1,Potency,[1],1180 nM (active)
same,Potency,[2],2640 nM (active)
same,Potency,[3],1660 nM (active)
same,Potency,[4],833 nM (active)
same,Potency,[5],296 nM (active)
same,Potency,[6],1050 nM (active)
COc1ccc(C(=O)N2CCCC2=O)cc1,Potency,[3],662 nM (active)
same,viability,[5],101%
same,Potency,[6],inactive
COC(=O)C1=CCCN(C)C1,Potency,[4],inactive
